# Several values for one entry are separate records, joined by “and”; a condition that tells them apart may be missing. Equal entries are not always repeated. About 1,800 (2.5%) of roughly 73,000 compounds were called active. Inconclusive results (about 13%) are left out. For the sample, actives were picked, then their nearest neighbours and some compounds at random. Unmarked numbers belong to inactive results. Calls come from the whole dose curve; as a rule, active = well fitted activation curve with a large enough effect; inconclusive = small, poorly fitted or top-dose-only effect; inactive = no such curve, though single readings can be large or run the other way.
# Assay: qHTS Assay for Agonists of the Thyroid Stimulating Hormone Receptor: Activators of Intracellular cAMP Concentrations in Parental HEK 293; note: nearly all actives have a fitted effect of over 55% in size; for activation: % of control where 0% means no effect
# Conditions: parental HEK293 CNG cAMP sensor, membrane potential fluorescence; series mostly up to 57.1 µM; activation: at the top concentration
# Outline: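 Parental HEK 293 cells stably expressing a cAMP-gated CNG channel were loaded with membrane potential dye containing 100 uM RO 20-1724 for 60 min. Compound added for 30 min; depolarization read as fluorescence intensity at 590 nm.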
# Potency is the fitted concentration of half-maximal effect.
SMILES,Potency,activation
C/C(CCN1CCCCc2nc(C)c(C)cc21)=N\O[C@@H](C)c1cn([C@@H]2COC[C@@H]2O)nn1,,6.27% [at 11.4 µM]
O=C(CSc1nnc(-c2ccccc2)o1)N1CCOCC1,,-5.4%
O=C(c1cnccn1)N1CCC2(CCN(Cc3cc(C(F)(F)F)cc(C(F)(F)F)c3)CC2)CC1,,9.35%
CCOC(=O)N1CCC(O)(c2cc(C)c(C)cc2C)CC1,,22.9%
COc1cccc(Cn2c(=O)c(-c3ccccc3)nc3cnc(OC)nc32)c1,,6.48%
COc1cc(Cl)c(S(=O)(=O)n2cnc(C)c2)cc1Cl,,12.1% [at 11.4 µM]
CCC1Oc2ccc(Cl)cc2N(CC(=O)O)C1=O (stereo not drawn),,9.51%
CCS(=O)(=O)N1CCN(C(=O)c2cccs2)CC1,,1.24%
COC(=O)[C@@H]1CC[C@H](C)[C@@H](c2ccc(C)cc2)N1C(=O)c1ccc(/C=N\O[C@@H](C)c2cn([C@H](CO)Cc3ccccc3)nn2)cc1,,9.66% [at 11.4 µM] and 5.24% [at 11.4 µM]
Cc1ccccc1NC(=O)c1cc(S(=O)(=O)N2CCOCC2)cs1,,-8.26%
COC(=O)C1(C)C=CCN1C(=O)c1ccccc1 (stereo not drawn),,22%
CCCOC(=O)c1[nH]c2c(c1C)C(=O)CC(c1cc(OC)c(OC)c(OC)c1)C2 (stereo not drawn),15.8 µM (active),
COc1cc(Cl)c(C)cc1NC(=O)CSc1nnc(-c2cccnc2)n1Cc1ccco1,,5.62%
COC(=O)[C@H](C)[C@H]1C[C@]1(C)[C@H](NC(=O)OCc1ccccc1)c1ccccc1,2 µM (active),
COC(=O)[C@@]1(Cc2ccccc2)[C@H]2c3cc(C(=O)N4CCCC4)n(Cc4ccc(C)o4)c3C[C@H]2CN1C(=O)c1ccccc1,1.58 µM (active),
CCCn1c(C(O)c2cc(OC)ccc2OC)nc2ccccc21 (stereo not drawn),,17.2%
COc1ccccc1CNc1ncncc1-c1cccnc1,,3.51%
COCn1c(COc2ccccc2)nc2ccccc21,,25.1% [at 11.4 µM]
CN1CCC(CNC(=O)c2ccc(-n3c(=O)c(=O)[nH]c4ccccc43)cc2)CC1,,-0.798%
O=C(NCc1ccco1)c1cc(-c2cccnc2)nc2ccc(Cl)cc12,31.6 µM (active),

SMILES,Potency,activation
CC(C)CNC(=O)C1CCCN(S(=O)(=O)c2ccc(-n3cnnn3)cc2)C1 (stereo not drawn),,-6.8%
O=C(CSc1n[nH]c(-c2cccnc2)n1)Nc1ccnc2ccccc12,,17.3%
CCOC(=O)[C@]1(C(/C=C/c2ccco2)NC(=O)OC)CCCC1=O (stereo partly drawn),,0.322% [at 11.4 µM]
CC(C)CC1(C(=O)NCc2ccccn2)C=CCN1C(=O)c1ccccc1 (stereo not drawn),25.1 µM (active),
Cc1ccc2c(c1)c1ncn(CCC3=CCCCC3)c(=O)c1n2C,,18.7%
CC(=O)Nc1nonc1-c1nc2ccccc2n1Cc1ccccn1,,11.6%
CCc1ccc(NC(=O)CSc2nc3ccccc3c(=O)n2CCN2CCOCC2)cc1,31.6 µM (active),
CCn1nc(NC(=O)c2ccco2)c2cc3ccc(C)cc3nc21,,1.12%
O=C(c1ccncc1)N1CCC2(CCCN(C(c3ccccc3)c3ccccc3)C2)CC1,10 µM (active),
Cc1ccnc(N)c1,,16.3%
CCOc1ccc2nc(NCCNS(=O)(=O)c3ccccc3)c(C#N)cc2c1,,26.9%
CC(C)C(NC(=O)OCc1ccccc1)C(=O)OCC(=O)N1C(C)CCCC1C (stereo not drawn),,4.71%
Brc1cc(Br)c(Oc2cc(Br)c(Br)cc2Br)cc1Br,,7.96%
COc1ccccc1CNc1ncncc1-c1cccc(NS(C)(=O)=O)c1,,0.742%
Cc1cc(C)n(C(=O)c2ccc(C)c(S(=O)(=O)N3CCOCC3)c2)n1,,23.4%
O=C(Nc1nc(-c2ccc3c(c2)OCO3)cs1)c1ccncc1,20 µM (active),
CCc1ccc(-c2nnn(Cc3nn[nH]n3)n2)cc1,,16%
Cc1nc2cnc(Nc3ccccc3)nc2n(Cc2ccc(F)cc2)c1=O,,26.3%
COc1ccc(CCNC(=O)CSc2nc(C)nc3c2oc2ccccc23)cc1OC,,0.977%
CC(C)(C)NC(=O)c1cc(NC(=O)c2ccco2)cc(NC(=O)c2ccco2)c1,,2.66%

SMILES,Potency,activation
Cc1nnc(N(Cc2ccco2)C(=O)c2ccno2)s1,,3.12%
CCC(C)(C)n1nnnc1C(c1cccs1)N1CCN(c2nc3ccccc3s2)CC1 (stereo not drawn),3.16 µM (active),
N#CC1=C(SCc2ccccc2)NC(=O)C(C#N)C12CCCC2 (stereo not drawn),31.6 µM (active),
Cc1ccc(Cn2c(C)nc3c(c2=O)c2nc4ccccc4nc2n3Cc2ccco2)cc1,,2.46%
COc1ccc(N2C(=O)CCC(C(=O)N(C)C3CCCCC3)C2c2ccc(OC)c(OC)c2)cc1 (stereo not drawn),,-2.67%
Cc1cc(C)nc(N2CCN(c3ncnc4c3oc3ccccc34)CC2)n1,,8.26%
Cc1c2c(nc3ccccc13)-c1cccc(=O)n1C2,,-3.79%
N#Cc1cc2[nH]c(=O)c(=O)[nH]c2cc1[N+](=O)[O-],,2.14%
C[C@@H](C(=O)Nc1ccc2ccccc2c1)[C@@H]1C[C@@]1(C)[C@@H](NC(=O)c1cccnc1)c1ccccc1,,26%
CC(C)CO,,35.2%
COc1ccc(OC)c(C(=O)c2coc3ccc(OC)cc23)c1,10 µM (active),
COc1ccc(N2CCN(C3CC(=O)N(c4ccc5c(c4)OCCO5)C3=O)CC2)cc1 (stereo not drawn),,-2.22%
COc1ccccc1-c1nc(NCc2cccs2)c2ccccc2n1,25.1 µM (active),
Cc1ccc(N(CC(O)CN2CCCC2)S(=O)(=O)c2ccccc2)cc1 (stereo not drawn),,9.44% [at 11.4 µM]
CC(C)c1ccc2c([Si](C)(C)C)c3c(nc2c1)-c1cccc(=O)n1C3,,2.88%
COc1ccc(-c2c3c(=O)n(C)c(=O)n(C)c3cn2NC(C)=O)cc1,,-1.58%
COc1ccc(/C=C/NC(=O)c2ccc(OC)cc2)cc1,,-3.02% [at 11.4 µM]
Nc1nonc1-c1nc2ccccc2n1CCC(=O)O,,2.08%

# From PubChem BioAssay AID938 (National Center for Advancing Translational Sciences (NCATS), 2007)
